Source: PubChem BioAssay (Tox21)
Values joined by “and” are separate entries in the source; they are usually repeats but may differ in a detail not shown here. Equal entries are not always repeated. Inconclusive results are not listed. Where a call stands in place of a potency, no number is given. Some compounds were tested as several samples or in several runs, with calls that do not always agree. Active and inactive are the calls of the source. Unless noted, the call rests on the fitted dose curve.

Columns and labels:
[1] = Nuclear factor erythroid 2-related factor 2/antioxidant responsive element (Nrf2/ARE) small molecule agonists: qHTS cell viability counter screen in human keratinocytes (AID 1919968; active means well fitted curve in the direction sought with a large enough effect in the repeat runs; an effect the other way counts as inactive or inconclusive; further: nearly all actives have a fitted effect of over 55% in size; further: potency means the concentration at half of the fitted maximal effect)
In short: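 Parallel cytotoxicity read: KeratinoSens HaCaT cells, compound treatment 23 h, viability by CellTiter-Fluor fluorescence 1 h post-reagent.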

[2] = molecular target: KiSS-1 receptor (Homo sapiens) (UniProt Q969F8); assay: Human kisspeptin (KISS1R) small molecule agonists, calcium flux assay in KISS1R-HEK293 cells (AID 1920064; active means well fitted curve in the direction sought with a large enough effect in the repeat runs; an effect the other way counts as inactive or inconclusive)
In short: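 Triplicate 15-concentration series were applied to dye-loaded human KISS1R HEK293 cells, and agonist-evoked calcium fluorescence was captured for 3 min.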

[3] = G protein-coupled receptor (GPCR) small molecule agonists, calcium flux assay: HEK293 wild type cell line counter screen (AID 1920065)
In short: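 Non-specific calcium responders were flagged by adding DMSO-dissolved compounds to dye-loaded cells and reading 480/540 nm fluorescence each second for 3 min; ATP served as positive control.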

[4] = p53 small molecule agonists, cell-based qHTS assay with human liver microsomes (AID 1963577)
In short: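 Compounds act here after metabolic activation: human liver microsomes and NADPH, both at 0.5 mg/mL final, were co-added to p53RE-bla cells. Incubation ran 16 h at 37 C, followed by LiveBLAzer detection.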

[5] = p53 small molecule agonists, cell-based qHTS assay with rat liver microsomes (AID 1963578)
In short: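 Read-out is beta-lactamase reporter fluorescence (LiveBLAzer, 2 h, room temperature, dark) in p53RE-bla cells treated 16 h at 37 C with compound, rat liver microsomes and NADPH, both 0.5 mg/mL final.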

[6] = p53 small molecule agonists, cell-based qHTS assay with human liver microsomes: qHTS cell viability counter screen (AID 1963579); further: nearly all actives have a fitted effect of over 45% in size; further: potency means the concentration at half of the fitted maximal effect
In short: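 Cells carrying the p53 response-element beta-lactamase reporter are treated for 16 h at 37 C with test compounds in the presence of human liver microsomes and NADPH (both 0.5 mg/mL final); ATP-based CellTiter-Glo luminescence then reports viability.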

[7] = p53 small molecule agonists, cell-based qHTS assay: qHTS cell viability counter screen (AID 1963581); further: nearly all actives have a fitted effect of over 45% in size
In short: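 Multiplexed with the reporter read, a CellTiter-Glo step (30 min, room temperature) gauges ATP-based viability of HCT-116 p53RE-bla cells after 16 h compound incubation at 37 C.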

[8] = molecular target: 5-hydroxytryptamine receptor 2A (Homo sapiens) (UniProt P28223); assay: 5-hydroxytryptamine receptor 2A (HTR2A) small molecule antagonists, cell-based qHTS assay (AID 1963586); further: nearly all actives have a fitted effect of over 45% in size
In short: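 CHO cells stably expressing human HTR2A were plated for 18 h at 37 C, then loaded with calcium dye for 1 h. Compounds were preincubated 5 min at room temperature before DOI (4 nM solution) was added. Kinetic fluorescence was read for 3 min.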

[9] = molecular target: 5-hydroxytryptamine receptor 2A (Homo sapiens) (UniProt P28223); assay: 5-hydroxytryptamine receptor 2A (HTR2A) small molecule agonists, cell-based qHTS assay (AID 1963587); further: nearly all actives have a fitted effect of over 30% in size; further: potency means the concentration at half of the fitted maximal effect
In short: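 HTR2A-CHO cells, plated 18 h at 37 C/5% CO2, dye-loaded 1 h at 37 C; compounds in DMSO added by pin tool (agonist mode). Intracellular calcium flux read as kinetic fluorescence on FDSS over 2 min at 1 s intervals.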

[10] = molecular target: Muscarinic acetylcholine receptor M1 (Homo sapiens) (UniProt P11229); assay: Cholinergic receptor muscarinic 1 (CHRM1) small molecule antagonists, cell-based qHTS assay (AID 1963588); further: nearly all actives have a fitted effect of over 40% in size; further: potency means the concentration at half of the fitted maximal effect
In short: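 Compounds were tested at 15 concentrations in three independent runs. Dye-loaded CHRM1-CHO cells were exposed 5 min at room temperature before stimulation by acetylcholine added at 50nM. Intracellular calcium was read kinetically on FDSS for 3 min.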

[11] = molecular target: Muscarinic acetylcholine receptor M1 (Homo sapiens) (UniProt P11229); assay: Cholinergic receptor muscarinic 1 (CHRM1) small molecule agonists, cell-based qHTS assay (AID 1963589); further: nearly all actives have a fitted effect of over 35% in size
In short: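 qHTS, 15-point titration, 3 independent runs: compounds pin-transferred onto dye-loaded CHRM1-CHO cells (human M1), calcium fluorescence followed every second to detect agonism.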

[12] = molecular target: Beta-2 adrenergic receptor (Homo sapiens) (UniProt P07550); assay: Adrenergic beta2 receptor (ADRB2) small molecule antagonists, cell-based qHTS assay (AID 1963592); further: series mostly up to about 92 µM; nearly all actives have a fitted effect of over 50% in size
In short: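 Assay format: CHO-ADRB2 cells, 18-20hr seeding at 37C/5% CO2, then compound plus 1nM isoproterenol agonist mix for 0.5hr RT. Homogeneous time-resolved fluorescence cAMP detection after 1hr, expressed as 665/615 nm ratio.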

[13] = molecular target: D(2) dopamine receptor (Homo sapiens) (UniProt P14416); assay: Dopamine D2 receptor (DRD2) small molecule agonists, cell-based qHTS assay (AID 1963594); further: nearly all actives have a fitted effect of over 35% in size
In short: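 HEK293 cells stably expressing DRD2 were cultured 24 h at 37 C, then given Ro20-1724 (0.1 mM final) and compounds for 10 min at room temperature. NKH477 (200nM) was then added for 30 min. cAMP was read by HTRF.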

[14] = molecular target: D(2) dopamine receptor (Homo sapiens) (UniProt P14416); assay: Dopamine D2 receptor (DRD2) small molecule antagonists, cell-based qHTS assay (AID 1963595; active means well fitted inhibition curve with a large enough effect in the signal ratio in the repeat runs, with a control signal flat; the % refers to the signal ratio)
In short: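 Cells were plated and grown for 24 h at 37 °C. Ro20-1724 (0.1 mM final) went in first, then compound for 10 min. NKH477 (200 nM) with quinpirole (12 nM) followed for 30 min at RT, then HTRF detection reagents for 1 h.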

[15] = p53 small molecule agonists, cell-based qHTS assay with rat liver microsomes: qHTS cell viability counter screen (AID 1963580); further: nearly all actives have a fitted effect of over 45% in size
In short: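 Counter screen for cytotoxicity under metabolic activation: rat liver microsomes and NADPH, 0.5 mg/mL final each, added with compounds to p53RE-bla HCT-116 cells; 16 h at 37 C, then ATP luminescence read.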

[16] = cAMP Responsive Elements (CRE) small molecule agonists, cell-based qHTS assay (AID 1963590)
In short: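 Quantitative HTS for CRE agonists: HEK 293T CRE-bla cells, overnight plating, 3 h compound incubation at 37 C/5% CO2, then 2 h room-temperature LiveBLAzer B/G FRET substrate loading.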

[17] = cAMP Responsive Elements (CRE) small molecule antagonists, cell-based qHTS assay (AID 1963591; active means well fitted inhibition curve with a large enough effect in the signal ratio in the repeat runs, not every such curve was filed as active; the % refers to the signal ratio)
In short: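 Fluorescence intensity from cleaved LiveBLAzer B/G substrate (2 h, room temperature) quantified CRE-bla activity in HEK 293T cells exposed 3 h to compound with 0.25 uM final NKH477.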

[18] = molecular target: Beta-2 adrenergic receptor (Homo sapiens) (UniProt P07550); assay: Adrenergic beta2 receptor (ADRB2) small molecule agonists, cell-based qHTS assay (AID 1963593);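 further: CHO cells stably overexpressing human ADRB2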
In short: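 CHO cells stably over-expressing ADRB2 were plated overnight at 37C, then dosed with compounds plus a stimulation mix containing 100uM IBMX and 25uM Ro-20-1724 for 0.5hr at room temperature. cAMP was measured by HTRF competition, 1hr.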

[19] = p53 small molecule agonists, cell-based qHTS assay (AID 1963582; active means well fitted activation curve with a large enough effect in the signal ratio in the repeat runs, not every such curve was filed as active; the % refers to the signal ratio)
In short: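 Beta-lactamase reporter cells (p53RE-bla) treated with compounds for 16 h at 37 C; FRET substrate, 2 h, room temperature; fluorescence intensity.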

Chain of D(2) dopamine receptor (Homo sapiens) (P14416 whole entry, looked up): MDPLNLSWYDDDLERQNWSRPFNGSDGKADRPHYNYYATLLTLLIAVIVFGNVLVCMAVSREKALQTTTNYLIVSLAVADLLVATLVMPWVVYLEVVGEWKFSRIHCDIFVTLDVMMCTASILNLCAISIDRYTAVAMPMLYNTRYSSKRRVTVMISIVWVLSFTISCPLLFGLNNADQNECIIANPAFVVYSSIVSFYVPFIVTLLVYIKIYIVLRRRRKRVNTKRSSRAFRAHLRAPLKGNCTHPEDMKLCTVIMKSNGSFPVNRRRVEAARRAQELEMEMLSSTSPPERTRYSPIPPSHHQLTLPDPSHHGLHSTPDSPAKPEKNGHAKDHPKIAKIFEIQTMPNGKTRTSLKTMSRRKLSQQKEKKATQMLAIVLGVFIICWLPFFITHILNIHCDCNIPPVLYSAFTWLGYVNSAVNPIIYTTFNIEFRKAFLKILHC
Chain of Beta-2 adrenergic receptor (Homo sapiens) (P07550 whole entry, looked up): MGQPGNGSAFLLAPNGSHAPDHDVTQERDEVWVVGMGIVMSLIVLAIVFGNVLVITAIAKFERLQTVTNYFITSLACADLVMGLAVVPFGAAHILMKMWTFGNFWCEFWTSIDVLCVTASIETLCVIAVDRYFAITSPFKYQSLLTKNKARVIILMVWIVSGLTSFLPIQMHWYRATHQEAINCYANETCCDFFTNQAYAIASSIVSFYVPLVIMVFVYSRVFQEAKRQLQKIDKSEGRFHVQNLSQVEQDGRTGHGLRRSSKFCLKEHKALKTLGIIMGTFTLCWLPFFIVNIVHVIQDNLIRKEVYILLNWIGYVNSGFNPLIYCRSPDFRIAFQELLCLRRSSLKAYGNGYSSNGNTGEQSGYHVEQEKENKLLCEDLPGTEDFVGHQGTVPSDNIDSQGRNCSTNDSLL
Chain of 5-hydroxytryptamine receptor 2A (Homo sapiens) (P28223 whole entry, looked up): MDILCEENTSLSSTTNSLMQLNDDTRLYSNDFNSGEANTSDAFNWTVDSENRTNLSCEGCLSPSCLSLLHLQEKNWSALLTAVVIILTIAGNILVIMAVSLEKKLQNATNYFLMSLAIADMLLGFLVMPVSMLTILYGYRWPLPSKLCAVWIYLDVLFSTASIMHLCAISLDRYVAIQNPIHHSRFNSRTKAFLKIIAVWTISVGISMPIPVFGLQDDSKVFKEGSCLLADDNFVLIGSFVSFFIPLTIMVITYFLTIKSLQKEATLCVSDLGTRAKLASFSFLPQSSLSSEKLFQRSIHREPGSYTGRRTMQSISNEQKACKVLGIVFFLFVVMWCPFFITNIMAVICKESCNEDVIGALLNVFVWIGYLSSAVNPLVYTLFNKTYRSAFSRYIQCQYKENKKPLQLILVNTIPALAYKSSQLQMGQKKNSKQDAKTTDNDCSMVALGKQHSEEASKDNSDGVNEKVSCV
Chain of Muscarinic acetylcholine receptor M1 (Homo sapiens) (P11229 whole entry, looked up): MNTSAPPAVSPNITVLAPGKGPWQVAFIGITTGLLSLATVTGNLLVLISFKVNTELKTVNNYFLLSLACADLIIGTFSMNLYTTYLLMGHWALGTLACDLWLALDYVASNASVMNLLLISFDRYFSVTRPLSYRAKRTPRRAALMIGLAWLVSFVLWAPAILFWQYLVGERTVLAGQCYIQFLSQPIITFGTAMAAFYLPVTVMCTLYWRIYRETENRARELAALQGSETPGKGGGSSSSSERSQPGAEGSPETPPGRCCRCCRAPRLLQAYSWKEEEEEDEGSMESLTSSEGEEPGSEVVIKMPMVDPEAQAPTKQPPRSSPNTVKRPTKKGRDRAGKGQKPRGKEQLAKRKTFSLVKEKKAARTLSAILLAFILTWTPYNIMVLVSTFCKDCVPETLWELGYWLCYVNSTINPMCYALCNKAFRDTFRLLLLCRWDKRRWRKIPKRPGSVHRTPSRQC
Chain of KiSS-1 receptor (Homo sapiens) (Q969F8 whole entry, looked up): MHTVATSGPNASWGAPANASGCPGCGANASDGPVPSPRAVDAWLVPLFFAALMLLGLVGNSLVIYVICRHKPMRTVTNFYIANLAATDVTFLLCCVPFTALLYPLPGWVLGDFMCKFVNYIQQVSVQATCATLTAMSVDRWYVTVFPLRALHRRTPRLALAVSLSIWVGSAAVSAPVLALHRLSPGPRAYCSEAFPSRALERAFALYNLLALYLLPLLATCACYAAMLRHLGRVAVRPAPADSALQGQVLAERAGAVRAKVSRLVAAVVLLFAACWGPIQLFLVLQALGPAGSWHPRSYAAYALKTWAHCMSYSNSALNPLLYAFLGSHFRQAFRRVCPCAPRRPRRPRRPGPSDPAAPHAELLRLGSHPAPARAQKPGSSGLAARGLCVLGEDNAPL

With `COc1cc([C@H]2Oc3cc([C@H]4Oc5cc(O)cc(O)c5C(=O)[C@@H]4O)ccc3O[C@@H]2CO)ccc1O` the Potency [1] was “inactive”, the Potency [2] was “inactive” and the Potency [3] was “inactive”. The Potency [4] was “inactive”, the Potency [5] was “inactive” and the Potency [6] was “inactive”. The Potency [7] was “inactive”, the Potency [8] was “inactive” and the Potency [9] was “inactive”. The Potency [10] was “inactive”, the Potency [11] was “inactive” and the Potency [12] was “inactive”. For the same compound, the Potency [13] was “inactive” and the Potency [14] was “inactive”.
For `CC(C)[C@@H]1CC[C@@H](C)C[C@H]1O`, the Potency [1] was “inactive”, the Potency [3] was “inactive” and the Potency [6] was “inactive”. The Potency [15] was “inactive”, the Potency [7] was “inactive” and the Potency [8] was “inactive”. For the same compound, the Potency [9] was “inactive”, the Potency [10] was “inactive” and the Potency [16] was “inactive”. The Potency [17] was “inactive”, the Potency [12] was “inactive” and the Potency [18] was “inactive”. The Potency [13] was “inactive” and the Potency [14] was “inactive”.
In the case of `C=C(C)C(=O)OCCCCCC`, the Potency [1] is reported as “inactive”, the Potency [2] is reported as “inactive” and the Potency [3] is reported as “inactive”. The Potency [4] was “inactive”, the Potency [6] was “inactive” and the Potency [15] was “inactive”. The Potency [7] was “inactive”, the Potency [19] was “inactive” and the Potency [8] was “inactive”. For the same compound, the Potency [9] was “inactive”, the Potency [11] was “inactive” and the Potency [16] was “inactive”. For the same compound, the Potency [17] was “inactive”, the Potency [12] was “inactive” and the Potency [13] was “inactive”. The Potency [14] was “inactive”.
In the case of `CC(=O)Nc1ccc(C(=O)CCl)cc1`, the Potency [1] is reported as “inactive and 27.3 µM (active)”, the Potency [2] is reported as “inactive” and the Potency [3] is reported as “inactive”. For the same compound, the Potency [4] was “inactive”, the Potency [5] was “inactive” and the Potency [6] was “inactive”. The Potency [15] was “inactive”, the Potency [7] was “inactive” and the Potency [8] was “inactive”. The Potency [9] was “inactive”, the Potency [10] was “inactive” and the Potency [11] was “inactive”. For the same compound, the Potency [17] was “inactive”, the Potency [12] was “inactive” and the Potency [13] was “inactive”. The Potency [14] was “inactive”.
For `Clc1ccc(Sc2cc(Cl)c(Cl)cc2Cl)cc1`, the Potency [1] was “inactive”, the Potency [2] was “inactive” and the Potency [3] was “inactive”. The Potency [4] was “inactive”, the Potency [5] was “inactive” and the Potency [15] was “inactive”. For the same compound, the Potency [7] was “inactive”, the Potency [19] was “inactive” and the Potency [9] was “inactive”. The Potency [10] was “inactive”, the Potency [11] was “inactive” and the Potency [16] was “inactive”. For the same compound, the Potency [17] was “inactive”, the Potency [12] was “inactive” and the Potency [18] was “inactive”. The Potency [13] was “inactive” and the Potency [14] was “inactive”.
With `CCCCCCCCCCCCCC[N+](C)(C)C` the Potency [1] was 52.7 µM (active) and 38.5 µM (active) and 2.37 µM (active), the Potency [2] was “inactive” and the Potency [3] was “inactive”. The Potency [4] was “inactive”, the Potency [5] was “inactive” and the Potency [6] was “inactive”. For the same compound, the Potency [15] was “inactive”, the Potency [7] was “inactive” and the Potency [19] was “inactive”. The Potency [9] was 48.9 µM (active), the Potency [10] was 941 nM (active) and 818 nM (active) and the Potency [12] was “inactive”. For the same compound, the Potency [18] was “inactive”, the Potency [13] was “inactive” and the Potency [14] was “inactive”.
With `C[C@]12C[C@H](O)[C@H]3[C@@H](CCC4=CC(=O)CC[C@@]43C)[C@@H]1CC[C@@H]2C(=O)CO` the Potency [1] was “inactive”, the Potency [3] was “inactive” and the Potency [4] was “inactive”. For the same compound, the Potency [5] was “inactive”, the Potency [6] was “inactive” and the Potency [15] was “inactive”. The Potency [7] was “inactive”, the Potency [19] was “inactive” and the Potency [8] was “inactive”. For the same compound, the Potency [9] was “inactive”, the Potency [10] was “inactive” and the Potency [11] was “inactive”. The Potency [12] was “inactive”, the Potency [18] was “inactive” and the Potency [13] was “inactive”. For the same compound, the Potency [14] was “inactive”.
For `CCCCCCC(C)(C)S`, the Potency [1] was “inactive”, the Potency [2] was “inactive” and the Potency [3] was “inactive”. For the same compound, the Potency [7] was “inactive”, the Potency [8] was “inactive” and the Potency [9] was “inactive”. For the same compound, the Potency [10] was “inactive”, the Potency [11] was “inactive” and the Potency [16] was “inactive”. The Potency [17] was “inactive”, the Potency [12] was “inactive” and the Potency [18] was “inactive”. The Potency [13] was “inactive” and the Potency [14] was “inactive”.
In the case of `c1cnc2c(c1)ccc1cccnc12`, the Potency [1] is reported as 3.89 µM (active) and 6.11 µM (active) and 7.7 µM (active), the Potency [3] is reported as “inactive” and the Potency [4] is reported as “inactive”. The Potency [5] was “inactive”, the Potency [6] was 36.7 µM (active) and the Potency [7] was “inactive”. The Potency [8] was “inactive”, the Potency [9] was “inactive” and the Potency [10] was “inactive”. For the same compound, the Potency [11] was “inactive”, the Potency [16] was “inactive” and the Potency [12] was “inactive”. For the same compound, the Potency [18] was “inactive”, the Potency [13] was “inactive” and the Potency [14] was “inactive”.
